Results on five molecules are retold here after PubChem BioAssay (EPA / NIEHS).

Molecules are shown by their SMILES. Calls of active or inactive are those of the source. How the source made its calls: active means hit-call score of the fitted dose curve at least 0.9, where 1 is the maximum; inactive means score below 0.9.

Read-out in test [1]: Urokinase-type plasminogen activator receptor (uPAR), PLAUR (gene 5329)
In words: BSK_4H_uPAR: BioMAP Diversity Plus: 4H Assay for Urokinase-type plasminogen activator receptor (uPAR) Biomarker Activity (AID 2283030). Conditions: primary human endothelial cells (HUVEC); actives raise or lower the signal. The method in brief: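 Endpoint derived via bidirectional curve fitting against DMSO baseline; readout was ELISA detection of uPAR on umbilical vein endothelial cells at 24 h post-treatment, with SRB-stained parallel cultures assessing cytotoxicity.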

Read-out in test [2]: Vascular cell adhesion molecule 1 (VCAM1), VCAM1 (gene 7412)
In words: BSK_4H_VCAM1: BioMAP Diversity Plus: 4H Assay for Vascular cell adhesion molecule 1 (VCAM1) Biomarker Activity (AID 2283033).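 On outcome: cell-surface VCAM-1 protein measured by ELISA.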 Conditions: primary human endothelial cells (HUVEC); actives raise or lower the signal. The essentials: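 VCAM-1 ELISA read 24 h after chemical dosing of HUVEC in the BioMAP 4H system, with gain or loss of signal fitted relative to DMSO. Parallel SRB staining (560 nm) checked overt cytotoxicity.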

Read-out in test [3]: Interferon-gamma inducible Protein 10 (IP10), CXCL10 (gene 3627)
In words: BSK_BE3C_IP10: BioMAP Diversity Plus: BE3C Assay for Interferon-gamma inducible Protein 10 (IP10) Biomarker Activity (AID 2283034). The conditions noted are these: primary human bronchial epithelial cells; actives raise or lower the signal. The essentials: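 IP-10 quantified by ELISA in human primary bronchial epithelial cell cultures at 24 hours post-dosing. Gain or loss of signal fitted relative to DMSO; parallel SRB staining assessed overt cytotoxicity.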

Read-out in test [4]: Transforming growth factor beta 1 (TGFb1), TGFB1 (gene 7040)
Briefly: BSK_BE3C_TGFb1: BioMAP Diversity Plus: BE3C Assay for Transforming growth factor beta 1 (TGFb1) Biomarker Activity (AID 2283036;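 on outcome: TGF-b1 protein level measured by ELISA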). Conditions: primary human bronchial epithelial cells; actives raise or lower the signal. The method in brief: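 ELISA readout of TGF-b1 from human lung bronchial epithelial primary cells, taken 24 h post-treatment. Gain or loss of signal fitted relative to DMSO baseline, with parallel SRB staining for overt cytotoxicity.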

Read-out in test [5]: Plasminogen activator inhibitor-1 (PAI1), SERPINE1 (gene 5054)
Briefly: BSK_BE3C_PAI1: BioMAP Diversity Plus: BE3C Assay for Plasminogen activator inhibitor-1 (PAI1) Biomarker Activity (AID 2283037). Conditions: primary human bronchial epithelial cells; actives raise or lower the signal. The essentials:
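PAI-1 was measured by ELISA in human primary bronchial epithelial cultures 24 h after chemical dosing, with cytotoxicity checked by SRB total-protein staining in parallel cultures. Activity was fitted in both directions relative to DMSO.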

Read-out in test [6]: urokinase plasminogen activator (uPA), PLAU (gene 5328)
Briefly: BSK_BE3C_uPA: BioMAP Diversity Plus: BE3C Assay for urokinase plasminogen activator (uPA) Biomarker Activity (AID 2283038).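 On outcome: uPA protein level quantified by ELISA in cell cultures; uPA read one day after compound addition.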 Conditions: primary human bronchial epithelial cells; actives raise or lower the signal. The essentials:
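Using confluent primary human lung bronchial epithelial cultures, we dosed chemicals, waited 24 h, then ran a uPA ELISA, fitting bidirectionally against DMSO.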

Read-out in test [7]: Urokinase-type plasminogen activator receptor (uPAR), PLAUR (gene 5329)
In words: BSK_BE3C_uPAR: BioMAP Diversity Plus: BE3C Assay for Urokinase-type plasminogen activator receptor (uPAR) Biomarker Activity (AID 2283039).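 On outcome: cells exposed to compound for one day before measurement.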 Conditions: primary human bronchial epithelial cells; actives raise or lower the signal. The method in brief:
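uPAR levels were measured by ELISA after 24 h compound treatment of primary human bronchial epithelial cells, fitted in both directions relative to DMSO. Parallel SRB staining served as the cytotoxicity read-out.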

Read-out in test [8]: Interleukin-6 (IL6), IL6 (gene 3569)
In words: BSK_CASM3C_IL6: BioMAP Diversity Plus: CASM3C Assay for Interleukin-6 (IL6) Biomarker Activity for (AID 2283040). Conditions: primary human coronary artery smooth muscle cells; actives raise or lower the signal.

Read-out in test [9]: Tissue plasminogen activator (tPA), PLAT (gene 5327)
Briefly: BSK_BE3C_tPA: BioMAP Diversity Plus: BE3C Assay for Tissue plasminogen activator (tPA) Biomarker Activity (AID 2283041).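 On outcome: tPA level quantified by ELISA one day after compound addition.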 Conditions: primary human bronchial epithelial cells; actives raise or lower the signal. The essentials:
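tPA measured by ELISA 24 h after dosing human primary bronchial epithelial cells (BE3C system). Changes in either direction were fitted against DMSO. Parallel cultures were stained with SRB to flag overt cytotoxicity.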

Read-out in test [10]: Interleukin-8 (IL8), CXCL8 (gene 3576)
In words: BSK_CASM3C_IL8: BioMAP Diversity Plus: CASM3C Assay for Interleukin-8 (IL8) Biomarker Activity (AID 2283042).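 Further: IL-8 protein level quantified by ELISA.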 Conditions: primary human coronary artery smooth muscle cells; actives raise or lower the signal.

Read-out in test [11]: Human Leukocyte Antigen - DR isotype (HLADR), HLA-DRA (gene 3122)
In words: BSK_CASM3C_HLADR: BioMAP Diversity Plus: CASM3C Assay for Human Leukocyte Antigen - DR isotype (HLADR) Biomarker Activity (AID 2283043).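 Further: cell-surface HLA-DR protein level quantified by ELISA.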 Conditions: primary human coronary artery smooth muscle cells; actives raise or lower the signal.

Read-out in test [12]: Macrophage colony-stimulating factor (MCSF), CSF1 (gene 1435)
In words: BSK_CASM3C_MCSF: BioMAP Diversity Plus: CASM3C Assay for Macrophage colony-stimulating factor (MCSF) Biomarker Activity (AID 2283044).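 Further: M-CSF protein amount quantified by ELISA after 24 h exposure.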 Conditions: primary human coronary artery smooth muscle cells; actives raise or lower the signal.

Read-out in test [13]: Low-density lipoprotein receptor (LDLR), LDLR (gene 3949)
In words: BSK_CASM3C_LDLR: BioMAP Diversity Plus: CASM3C Assay for Low-density lipoprotein receptor (LDLR) Biomarker Activity (AID 2283045).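 Further: LDLR protein level on the cell surface quantified by ELISA.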 The conditions noted are these: primary human coronary artery smooth muscle cells; actives raise or lower the signal.

Read-out in test [14]: Monocyte Chemoattractant Protein-1 (MCP1), CCL2 (gene 6347)
In words: BSK_CASM3C_MCP1: BioMAP Diversity Plus: CASM3C Assay for Monocyte Chemoattractant Protein-1 (MCP1) Biomarker Activity (AID 2283046).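 Further: MCP-1 level quantified by ELISA 24 h after dosing.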 Conditions: primary human coronary artery smooth muscle cells; actives raise or lower the signal.

Test [15] can be described thus: BSK_CASM3C_Proliferation: Cell Proliferation Assessment in the BioMAP Diversity Plus: CASM3C Assay (AID 2283047).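 Further: sulforhodamine B total protein stain as relative cell number at 560 nm; sub-confluent cells exposed 48 h before staining; fitted both ways against DMSO so gain or loss of cell number.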 The conditions noted are these: primary human coronary artery smooth muscle cells.
Read-out in test [16]: Monokine induced gamma interferon (MIG), CXCL9 (gene 4283)
Briefly: BSK_CASM3C_MIG: BioMAP Diversity Plus: CASM3C Assay for Monokine induced gamma interferon (MIG) Biomarker Activity (AID 2283048).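 Further: MIG protein level measured by ELISA.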 Conditions: primary human coronary artery smooth muscle cells; actives raise or lower the signal.

Read-out in test [17]: serum amyloid A (SAA), SAA1 (gene 6288)
In words: BSK_CASM3C_SAA: BioMAP Diversity Plus: CASM3C Assay for serum amyloid A (SAA) Biomarker Activity (AID 2283049).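 Further: SAA protein level quantified by ELISA.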 Conditions: primary human coronary artery smooth muscle cells; actives raise or lower the signal.

Read-out in test [18]: Monokine induced gamma interferon (MIG), CXCL9 (gene 4283)
In words: BSK_BE3C_MIG: BioMAP Diversity Plus: BE3C Assay for Monokine induced gamma interferon (MIG) Biomarker Activity (AID 2283035). Conditions: primary human bronchial epithelial cells; actives raise or lower the signal. The method in brief:
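hu bronchial epithelial 1° cells, 24 h cpd; MIG by ELISA; bidirectional fit, DMSO = baseline.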

As to `CCCCNC(=O)n1c(NC(=O)OC)nc2ccccc21`, the AC50 in test [1] was 9.62 µM (active). For the same molecule, the outcome in test [2], in test [3], in test [4], in [5], in test [6] and in test [7] was inactive. Besides, the result in test [8], in test [9], in test [10], in test [11], in test [12] and in test [13] was inactive. The result in test [14], in test [15], in test [16] and in [17] was inactive.

As to `N#CC(CCc1ccc(Cl)cc1)(Cn1cncn1)c1ccccc1` (stereo unspecified), the result in [1], in [2], in [18], in [4], in [5] and in test [6] was inactive. Besides, the outcome in test [7], in test [8], in test [9], in [10], in test [11] and in test [12] was inactive. The result in test [13], in test [14], in test [15], in test [16] and in test [17] was inactive. For the same molecule, in [3], the AC50 was 33.7 µM (active).

As to `CN(C)C(=S)SSC(=S)N(C)C`, the AC50 in test [1] was 26.3 µM (active); in [2], 29.3 µM (active); in test [3], 10.7 µM (active); in test [4], 12.9 µM (active); in test [5] it was 27.1 µM (active); in [6] it was 7.75 µM (active). Further, the AC50 in test [7] was 9.65 µM (active); in [9] it was 12 µM (active); in test [12], 12 µM (active); in test [14], 20 µM (active); in [15] it was 12.6 µM (active); in [16], 14.6 µM (active). For the same molecule, the outcome in [8], in test [10], in test [11], in test [13] and in test [17] was inactive.

With `CC1=C(C(=O)Nc2ccccc2)SCCO1`, the result in test [1], in [2], in test [3], in test [4], in test [5] and in [7] was inactive. For the same molecule, the result in [8], in [9], in test [10], in test [11], in test [13] and in test [14] was inactive. Further, the outcome in test [15], in test [16] and in test [17] was inactive. For the same molecule, the AC50 in test [6] is 3.97 µM (active); in test [12], 0.524 µM (active).

As to `COC(=O)C=C(C)OP(=O)(OC)OC`, the result in test [1], in test [2], in [3], in test [4], in test [5] and in [6] was inactive. The result in test [7], in test [8], in test [9], in test [10], in test [11] and in test [12] was inactive. Moreover, the result in test [13], in test [14], in test [15], in test [16] and in [17] was inactive.
